Values joined by “and” are separate entries in the source; they are usually repeats but may differ in a detail not shown here. Equal entries are not always repeated. Inconclusive results are not listed. A call without a number means that no potency is given here. Some compounds were tested as several samples or in several runs, with calls that do not always agree. Active and inactive are the calls of the source. Calls come from the whole dose curve; as a rule, active = well fitted cell-killing curve with a large enough effect in the repeat runs; inconclusive = weak or mixed curves, or effect the other way; inactive = flat fitted curve, though single readings scatter.
Potency is the fitted concentration of half-maximal effect.

A short description of the test: qHTS RealTime-Glo MT Cell Viability Assay in HEK293 cells - 32 hour (AID 1224868). Note: nearly all actives have a fitted effect of over 50% in size. Conditions: RealTime-Glo luminescence; series mostly up to 76.8 µM. From the text: National Center for Advancing Translational Sciences [NCATS]
NIH Chemical Genomics Center [NCGC]
U.S. Environmental Protection Agency [EPA]
National Institutes of Environmental Health Sciences [NIEHS]
National Toxicology Program [NTP]
U.S. Food and Drug Administration [FDA]
Measure of cell viability is critical in the cell-base assay. Analysis of cell viability is necessary for the characterization of cell responses to cytotoxic drugs and environmental stress. A RealTime-Glo MT Cell Viability Assay to monitor cell viability in real time of continues cell culture during 40 hours of compound treatment was used to screen Tox21 10K library compounds in Hek293 cells. The RealTime-Glo MT Cell Viability Assay is a nonlytic, homogeneous, bioluminescent method to measure cell viability in real time using a simple, plate-based method. The assay involves adding NanoLuc luciferase and a cell-permeant prosubstrate to cells in culture. Viable cells reduce the proprietary prosubstrate to generate a substrate for NanoLuc luciferase. This substrate diffuses from cells into the surrounding culture medium, where it is rapidly used by the NanoLuc Enzyme to produce a luminescent signal. The signal correlates with the number of viable cells, making the assay well suited for cytotoxicity studies.
Tox21 Assay Protocol Summary:
The mixture of Hek293 cell suspension and reagents were dispensed at 600cells/6 ul/well in 1536-well tissue culture treated black solid bottom plates using a Multidrop dispenser. After the assay plates were incubated at a 37 C/5% CO2 incubator for 5 hours, 23 nL of compounds dissolved in DMSO, positive and negative controls was transferred to the assay plate by a pintool work station. The plates were incubated at 37 C for 40 hours. The luminescence intensity were measured at 0h, 8h, 16h, 24h, 32h and 40h time points using ViewLux plate reader during compound treatment.
A general note: qHTS replaces the single test concentration by a dilution series.
Consider `O=Nc1ccc(Nc2ccccc2)cc1`, for which the Potency was 6.2 µM (active) and 9.77 µM (active).

On to `COC(=O)[C@H]1[C@H]2C[C@@H]3c4[nH]c5cc(OC)ccc5c4CCN3C[C@H]2C[C@@H](OC(=O)c2cc(OC)c(OC)c(OC)c2)[C@@H]1OC`, for which the Potency was 5.48 µM (active) and 6.34 µM (active) and 9.52 µM (active).

With `Nc1cc(Cl)c(-c2cc(Cl)c(N)cc2Cl)cc1Cl`, the Potency is 6.91 µM (active) and 1.74 µM (active).

As for `Cc1cccc2n[nH]nc12`, the Potency result is “inactive”.

Consider `O=C1CC2(CCCC2)CC(=O)N1CCCCN1CCN(c2ncccn2)CC1`, for which the Potency was 43.6 µM (active) and inactive.

Turning to `Cc1ccnc2c1NC(=O)c1cccnc1N2C1CC1`, the Potency result was “inactive”.

Regarding `COC(=O)/C=C/c1ccccc1`, the Potency result was “inactive”.

`NC12CC3CC(CC(C3)C1)C2`: the Potency entry is “inactive”.

On to `CC(C)CCOC(=O)c1ccc(N(C)C)cc1`, for which the Potency entry is “inactive”.

With `CCCNC(C)C(=O)Nc1ccccc1C` (stereo not given), the Potency result was “inactive”.

For the compound `c1ccc2cc3c(ccc4ccccc43)cc2c1`, the Potency result is “inactive”.

For the compound `CCCCOCCOC(=O)c1ccccc1C(=O)OCCOCCCC`, the Potency result is “inactive”.

For `CC(C)(O)CCC(C)(C)O`, the Potency result is “inactive”.

For `CC(COc1ccccc1)N(CCCl)Cc1ccccc1` (stereo not given), the Potency is 49.5 µM (active) and 49 µM (active).

Take `C=C(C)C1CC=C(C)C(OC(C)=O)C1` (stereo not given): the Potency result was “inactive”.

Take `CC(N)=O`: the Potency entry was “inactive”.

Consider `CCN(CC)c1ccc2c(C)cc(=O)oc2c1`, for which the Potency is 34.9 µM (active).

As to `CCCCC/C=C/CC1CC(=O)OC1=O` (stereo not given), the Potency result was “inactive”.

For the compound `CCCCN(CCO)CCCC`, the Potency result is “inactive”.

As for `O=C(O)CCc1ccccc1`, the Potency result was “inactive”.

For `COc1nc(C)nc(Cl)c1NC1=NCCN1`, the Potency result was “inactive”.

`CCC(CO)(CO)COCC(CC)(CO)CO`: the Potency result was “inactive”.

As for `COc1ccc(CCN2CCC(Nc3nc4ccccc4n3Cc3ccc(F)cc3)CC2)cc1`, the Potency is 6.3 µM (active) and 15.1 µM (active).

For the compound `Nc1ccc2cc3ccccc3cc2c1`, the Potency result was “inactive”.

As to `Oc1c(Cl)cc(Cl)cc1Sc1cc(Cl)cc(Cl)c1O`, the Potency was 19.5 µM (active) and 15.5 µM (active).

Consider `NCCO`, for which the Potency result was “inactive”.

Turning to `Cc1cc(C2(c3cc(C)c(O)cc3C)OS(=O)(=O)c3ccccc32)c(C)cc1O`, the Potency result was “inactive”.

As for `CCCCCCC(O)CCCCCCCCCCC(=O)O` (stereo not given), the Potency result was “inactive”.

For `Cc1cc(Cc2cc(C)cc(C(C)(C)C)c2O)c(O)c(C(C)(C)C)c1`, the Potency is 9.82 µM (active) and 15.5 µM (active).

With `CC1COC(=O)O1` (stereo not given), the Potency result is “inactive”.

As to `OCC(CO)N[C@H]1C[C@](O)(CO)[C@@H](O)[C@H](O)[C@H]1O`, the Potency entry was “inactive”.

With `c1ccc2c(c1)CCCC2C1=NCCN1` (stereo not given), the Potency entry was “inactive”.

Turning to `Cc1ccc(-c2cc(C(F)(F)F)nn2-c2ccc(S(N)(=O)=O)cc2)cc1`, the Potency was 38.7 µM (active) and 30.9 µM (active).

In the case of `CC(C)(C)NCC(O)COc1ccccc1OCC1CCCO1` (stereo not given), the Potency entry is “inactive”.

Consider `O=C(O[C@@H]1Cc2c(O)cc(O)cc2O[C@@H]1c1cc(O)c(O)c(O)c1)c1cc(O)c(O)c(O)c1`, for which the Potency is 7.48 µM (active).

For `Cc1occc(=O)c1OC(=O)C(C)C`, the Potency entry was “inactive”.

For `c1ccc2c(c1)-c1cccc3c1c-2cc1ccccc13`, the Potency result was “inactive”.

`Nc1nc2ccccc2[nH]1`: the Potency entry was “inactive”.

On to `CCC(=O)/C=C/C1C(C)=CCCC1(C)C` (stereo not given), for which the Potency entry is “inactive”.

Consider `CC(=O)CC(C)=O`, for which the Potency result is “inactive”.
